Test results reported in PubChem BioAssay AID1259417 (TB Discovery Research, Infectious Disease Research Institute, 2018).
Among all 1,100 compounds or so, about 760 (69%) were called active. No rule for the calls is given here. The set was probably picked from earlier hits. The list shows a part of the results.

Experiment: M. tuberculosis growth inhibition, HTS (AID 1259417);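 also: bacteria grown with compound for 5 days at 37 °C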
Details: stronger effect = higher value, concentration not given here
[1] = M. tuberculosis DsRed fluorescence growth inhibition
[2] = M. tuberculosis growth inhibition

Row | SMILES | inhibition [1] | inhibition [2]
1 | Cc1ccc(-c2nnc3sc(Cc4ccccc4)nn23)cc1 | 100% (active) | 99.4%
2 | COc1ccc(Cl)cc1NC(=O)C(C)N1CCN(C/C=C/c2ccccc2)CC1 (stereo unspecified) | -0.555% (inactive) | -22.8%
3 | CCCCOC(=O)COc1ccc2c(=O)c(Oc3ccc(OCC)cc3)c(C)oc2c1 | 31.4% (active) | 83.7%
4 | COc1cccc(-n2nnnc2S(=O)(=O)Cc2ccccc2)c1 | 100% (active) | 101%
5 | CCc1ccc(Nc2nnc(SCC(=O)Nc3cccnc3Cl)s2)cc1 | 7.74% (inactive) | 23.1%
6 | CSc1ncnc2c1ncn2CC(=O)Nc1ccc(C)c(C)c1 | 32.5% (active) | 19.8%
7 | COc1ccc(CCNc2cc(C)nc3c(-c4ccccc4)c(C)nn23)cc1OC | 98.5% (active) | 98.9%
8 | Cc1ccc(-c2nnc(NC(=O)CCOc3ccccc3)o2)c(C)c1 | 61.8% (active) | 78.2%
9 | COC(=O)COc1ccc2c(=O)c(-c3ccccc3OC)coc2c1 | 16.1% (active) | 38.3%
10 | CC(=O)N1CCN(c2ccc(NC(=S)NC(=O)c3cc4ccccc4o3)cc2)CC1 | 3.83% (inactive) | -6.94%
11 | Cc1cccc(OCC(O)CN2CCN(CCN3C(=O)c4cccc5cccc(c45)C3=O)CC2)c1C (stereo unspecified) | 3.21% (inactive) | -19.3%
12 | Brc1c(OCCCn2ccnc2)ccc2ccccc12 | 98.3% (active) | 99%
13 | CC1CCN(c2ccc(NC(=O)c3ccc([N+](=O)[O-])o3)cc2)CC1 | 98.8% (active) | 98.7%
14 | COC(C)(C)C#CC(=O)c1cccc2ccccc12 | 100% (active) | 98.9%
15 | CCN1CCN(c2ccc(NC(=O)CC34CC5CC(CC(C5)C3)C4)cc2Cl)CC1 | 32.7% (active) | 46.9%
16 | c1c2c(cc3sc(N4CCCC4)nc13)OCO2 | 100% (active) | 99.8%
17 | COc1ccccc1C(=O)Nc1sc2c(c1C(=O)NCc1ccco1)CCC2 | 3.89% (inactive) | -6.54%
18 | O=C(c1ccc(Cl)cc1)C1CCCN(Cc2cnn(-c3ccccc3)c2)C1 (stereo unspecified) | 1.81% (inactive) | -16.6%
19 | CC(C)(C)c1cc(Cl)c(O)c(NC(=S)NC(=O)c2cccc3ccccc23)c1 | 80.4% (active) | 78.3%
20 | Cc1nc2ccccn2c1C(=O)NCc1ccc2c(c1)OCO2 | 99.7% (active) | 99.6%
21 | Cc1ccc(-c2csc(-c3ccncc3)n2)cc1C | 86.8% (active) | 97.1%
22 | CCOC(=O)c1cnc2ccc(OC)cc2c1Nc1ccc2c(c1)OCCO2 | 36.6% (active) | 24%
23 | CC(C)(C)c1cc(Cl)ccc1OCCCCn1ccnc1 | 99.7% (active) | 99.7%
